We go through six compounds from PubChem BioAssay (EPA / NIEHS).

Read-out in assay [1]: Tumor necrosis factor receptor superfamily member 6 (Homo sapiens) (UniProt P25445)
Nature of the assay: LTEA_HepaRG_FAS: Life Technologies and Expression Analysis (LTEA) Assay for Fas cell surface death receptor (FAS) using HepaRG (AID 2283447). The conditions noted are these: mRNA level, 48 h; actives raise or lower the signal. Summed up: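 Differentiated HepaRG cells in serum-free induction medium were exposed 48 h to 8 half-log concentrations up to 100 uM in 0.5% DMSO, in duplicate. FAS mRNA was measured by qRT-PCR normalised to ACTB, GAPDH and POLR2A; bidirectional fit versus DMSO.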

Read-out in assay [2]: Cyclin Dependent Kinase Inhibitor 1A (CDKN1A), CDKN1A (gene 1026)
Description: LTEA_HepaRG_CDKN1A: Life Technologies and Expression Analysis (LTEA) Assay for Cyclin Dependent Kinase Inhibitor 1A (CDKN1A) using HepaRG (AID 2283450). Particulars: mRNA level, 48 h; actives raise or lower the signal. Summed up: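 Differentiated HepaRG cells in serum-free induction medium, exposed 48 h in duplicate to eight half-log concentrations up to 100 uM in 0.5% DMSO. mRNA measured by TaqMan qRT-PCR, normalized to ACTB, GAPDH, POLR2A; bidirectional fit versus DMSO.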

Read-out in assay [3]: Cyclin D1 (CCND1), CCND1 (gene 595)
Nature of the assay: LTEA_HepaRG_CCND1: Life Technologies and Expression Analysis (LTEA) Assay for Cyclin D1 (CCND1) using HepaRG (AID 2283451). The conditions noted are these: mRNA level, 48 h; actives raise or lower the signal. Summed up: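 Differentiated HepaRG cells exposed 48 h in serum-free induction medium to eight half-log concentrations from 100 uM top, 0.5% DMSO, duplicates. CCND1 mRNA measured by Fluidigm TaqMan qRT-PCR, normalised to ACTB, GAPDH, POLR2A; bidirectional fit.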

Read-out in assay [4]: catalase (CAT), CAT (gene 847)
Nature of the assay: LTEA_HepaRG_CAT: Life Technologies and Expression Analysis (LTEA) Assay for catalase (CAT) using HepaRG (AID 2283452). The conditions noted are these: mRNA level, 48 h; actives raise or lower the signal. Summed up: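 HepaRG cells in serum-free induction medium, 0.5% DMSO vehicle, exposed 48 h in duplicate over 8 half-log concentrations from 100 uM. CAT mRNA measured by qRT-PCR, normalized to ACTB, GAPDH, POLR2A; bidirectional fit versus DMSO.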

Read-out in assay [5]: flavin-containing dimethylaniline monooxygenases 3 (FMO3), FMO3 (gene 2328)
Nature of the assay: LTEA_HepaRG_FMO3: Life Technologies and Expression Analysis (LTEA) Assay for flavin-containing dimethylaniline monooxygenases 3 (FMO3) using HepaRG (AID 2283453). Particulars: mRNA level, 48 h; actives raise or lower the signal. Summed up: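 Differentiated HepaRG cells in serum-free induction medium, exposed 48 h in duplicate to 8 half-log concentrations up to 100 uM in 0.5% DMSO. FMO3 mRNA by qRT-PCR, normalized to ACTB, GAPDH, POLR2A; bidirectional fit vs DMSO.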

Read-out in assay [6]: Cytochrome P450 (CYP1A1), CYP1A1 (gene 1543)
Nature of the assay: LTEA_HepaRG_CYP1A1: Life Technologies and Expression Analysis (LTEA) Assay for Cytochrome P450 (CYP1A1) using HepaRG (AID 2283454). The conditions noted are these: mRNA level, 48 h; actives raise or lower the signal. Summed up:
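Differentiated human HepaRG cells, after 48 h plating, exposed in duplicate for 48 h in serum-free induction medium to 8 half-log concentrations up to 100 uM in 0.5% DMSO. CYP1A1 mRNA by qRT-PCR, normalized to ACTB/GAPDH/POLR2A; bidirectional fit versus DMSO.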

Read-out in assay [7]: CFLAR gene, CFLAR (gene 8837)
Description: LTEA_HepaRG_CFLAR: Life Technologies and Expression Analysis (LTEA) Assay for CFLAR gene using HepaRG (AID 2283455). Particulars: mRNA level, 48 h; actives raise or lower the signal. In outline: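 Differentiated HepaRG cells in serum-free induction medium were exposed 48 h in duplicate to eight half-log concentrations up to 100 uM in 0.5% DMSO; mRNA measured by TaqMan qRT-PCR, normalized to ACTB, GAPDH, POLR2A; bidirectional fitting versus DMSO.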

Read-out in assay [8]: Forkhead box O1 (FOXO1), FOXO1 (gene 2308)
Description: LTEA_HepaRG_FOXO1: Life Technologies and Expression Analysis (LTEA) Assay for Forkhead box O1 (FOXO1) using HepaRG (AID 2283456). Particulars: mRNA level, 48 h; actives raise or lower the signal. Summed up: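 Differentiated HepaRG cells, in serum-free induction medium with 0.5% DMSO, exposed 48 h in duplicate to 8-point half-log series from 100 uM. FOXO1 mRNA measured by TaqMan qRT-PCR, normalized to ACTB, GAPDH, POLR2A; bidirectional fit versus DMSO.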

Read-out in assay [9]: growth arrest and DNA damage 45 (GADD45A), GADD45A (gene 1647)
Description: LTEA_HepaRG_GADD45A: Life Technologies and Expression Analysis (LTEA) Assay for growth arrest and DNA damage 45 (GADD45A) using HepaRG (AID 2283458). The conditions noted are these: mRNA level, 48 h; actives raise or lower the signal. Summed up:
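Cells plated and cultured 48 h, switched to serum-free induction medium, then dosed for 48 h (100 uM top, half-log dilutions, 0.5% DMSO). RNA was isolated and transcript measured by Fluidigm qRT-PCR.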

Read-out in assay [10]: Forkhead box O3 (FOXO3), FOXO3 (gene 2309)
Nature of the assay: LTEA_HepaRG_FOXO3: Life Technologies and Expression Analysis (LTEA) Assay for Forkhead box O3 (FOXO3) using HepaRG (AID 2283459). The conditions noted are these: mRNA level, 48 h; actives raise or lower the signal. Summed up:
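Differentiated human HepaRG cells, 48 h post-plating, exposed in duplicate for 48 h in serum-free induction medium; 8-point half-log series from 100 uM in 0.5% DMSO. FOXO3 mRNA by TaqMan qRT-PCR, normalized to ACTB/GAPDH/POLR2A; bidirectional fit versus DMSO.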

Read-out in assay [11]: ABC Transporter (ABCB1), ABCB1 (gene 5243)
Nature of the assay: LTEA_HepaRG_ABCB1: Life Technologies and Expression Analysis (LTEA) Assay for ABC Transporter (ABCB1) using HepaRG (AID 2283460). The conditions noted are these: mRNA level, 48 h; actives raise or lower the signal. Summed up:
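HepaRG cells exposed in duplicate for 48 h in serum-free induction medium to eight half-log concentrations up to 100 uM in 0.5% DMSO. ABCB1 mRNA quantified by qRT-PCR, normalised to ACTB, GAPDH and POLR2A; fitted bidirectionally versus DMSO.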

Read-out in assay [12]: growth arrest and DNA damage 45 (GADD45B), GADD45B (gene 4616)
Nature of the assay: LTEA_HepaRG_GADD45B: Life Technologies and Expression Analysis (LTEA) Assay for growth arrest and DNA damage 45 (GADD45B) using HepaRG (AID 2283461). Particulars: mRNA level, 48 h; actives raise or lower the signal. In outline:
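Differentiated human HepaRG cells in serum-free induction medium exposed 48 h in duplicate to eight concentrations, top 100 uM, half-log steps, 0.5% DMSO. GADD45B mRNA by TaqMan qRT-PCR, normalized to ACTB, GAPDH, POLR2A; bidirectional fit versus DMSO.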

Read-out in assay [13]: ABC Transporter (ABCC3), ABCC3 (gene 8714)
Nature of the assay: LTEA_HepaRG_ABCC3: Life Technologies and Expression Analysis (LTEA) Assay for ABC Transporter (ABCC3) using HepaRG (AID 2283462). The conditions noted are these: mRNA level, 48 h; actives raise or lower the signal. In outline: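 Differentiated human HepaRG cells exposed 48 h in serum-free induction medium, 0.5% DMSO vehicle, 8-point half-log series to 100 uM in duplicate. ABCC3 mRNA by qRT-PCR, normalised to ACTB, GAPDH, POLR2A; bidirectional fit vs DMSO.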

Read-out in assay [14]: ABC Transporter (ABCB11), ABCB11 (gene 8647)
Nature of the assay: LTEA_HepaRG_ABCB11: Life Technologies and Expression Analysis (LTEA) Assay for ABC Transporter (ABCB11) using HepaRG (AID 2283463). Particulars: mRNA level, 48 h; actives raise or lower the signal. Summed up:
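Differentiated human HepaRG cells in serum-free induction medium, dosed in duplicate for 48 h. Eight-point half-log series from 100 uM in 0.5% DMSO; ABCB11 mRNA by qRT-PCR, normalized to ACTB, GAPDH, POLR2A, fitted bidirectionally versus DMSO.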

Read-out in assay [15]: ABC Transporter (ABCC2), ABCC2 (gene 1244)
Nature of the assay: LTEA_HepaRG_ABCC2: Life Technologies and Expression Analysis (LTEA) Assay for ABC Transporter (ABCC2) using HepaRG (AID 2283464). The conditions noted are these: mRNA level, 48 h; actives raise or lower the signal. In outline:
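Differentiated HepaRG cells in serum-free induction medium exposed 48 h to eight half-log concentrations up to 100 uM, 0.5% DMSO, in duplicate. ABCC2 mRNA measured by qRT-PCR (TaqMan, Fluidigm), normalized to ACTB, GAPDH and POLR2A. Fitted in both directions against DMSO.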

Read-out in assay [16]: Broad substrate specificity ATP-binding cassette transporter ABCG2 (Homo sapiens) (UniProt Q9UNQ0)
Description: LTEA_HepaRG_ABCG2: Life Technologies and Expression Analysis (LTEA) Assay for ABC Transporter (ABCG2) using HepaRG (AID 2283465). The conditions noted are these: mRNA level, 48 h; actives raise or lower the signal. In outline: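 Differentiated HepaRG cells were exposed for 48 h in serum-free induction medium to 8 half-log concentrations, top 100 uM, in 0.5% DMSO. ABCG2 mRNA was measured by qRT-PCR, normalized to ACTB, GAPDH and POLR2A, with bidirectional fitting versus DMSO.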

Read-out in assay [17]: ATP-citrate lyase (ACLY), ACLY (gene 47)
Nature of the assay: LTEA_HepaRG_ACLY: Life Technologies and Expression Analysis (LTEA) Assay for ATP-citrate lyase (ACLY) using HepaRG (AID 2283466). Particulars: mRNA level, 48 h; actives raise or lower the signal. Summed up:
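Differentiated HepaRG cells exposed 48 h in serum-free induction medium to eight half-log concentrations up to 100 uM in 0.5% DMSO, duplicates. Transcript measured by Fluidigm TaqMan qRT-PCR, normalized to ACTB, GAPDH, POLR2A; bidirectional fit versus DMSO.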

Assay [18] can be described thus: CEETOX_H295R_TESTO: CeeTox H295R High-throughput Steroidogenesis Assay for Testosterone (TESTO) (AID 2283457). The conditions noted are these: actives raise or lower the signal. In outline:
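H295R adrenal cells, passage ≤10, exposed to chemicals for 48 h. Testosterone in medium measured by MTBE extraction and HPLC-MS/MS against a 7-point standard curve. Bidirectional fit versus DMSO; MTT viability checked in the same wells.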

Read-out in assay [19]: Fatty acid synthase (Homo sapiens) (UniProt P49327)
Nature of the assay: LTEA_HepaRG_FASN: Life Technologies and Expression Analysis (LTEA) Assay for Fatty Acid Synthase (FASN) using HepaRG (AID 2283448). The conditions noted are these: mRNA level, 48 h; actives raise or lower the signal. In outline: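 FASN expression changes, up or down relative to 0.5% DMSO, were measured by qRT-PCR in human HepaRG cells after 48 h treatment with chemicals at eight concentrations (half-log steps from 100 uM).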

Read-out in assay [20]: Cyclin D2 (CCND2), CCND2 (gene 894)
Description: LTEA_HepaRG_CCND2: Life Technologies and Expression Analysis (LTEA) Assay for Cyclin D2 (CCND2) using HepaRG (AID 2283449).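 Note: CCND2 transcript measured by TaqMan qRT-PCR and normalised to three housekeeping genes.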 The conditions noted are these: mRNA level, 48 h; actives raise or lower the signal. In outline:
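Chemicals in 0.5% DMSO, eight half-log concentrations from 100 uM top, were applied in duplicate for 48 h to human HepaRG cells in serum-free induction medium. CCND2 mRNA by TaqMan qRT-PCR, normalised to ACTB/GAPDH/POLR2A; bidirectional fit versus DMSO.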

SMILES strings stand for the structures. Active and inactive are the calls of the source. Rule for the calls: active = hit-call score of the fitted dose curve at least 0.9, where 1 is the maximum; inactive = score below 0.9.

Chain of Broad substrate specificity ATP-binding cassette transporter ABCG2 (Homo sapiens) (Q9UNQ0 whole entry, looked up): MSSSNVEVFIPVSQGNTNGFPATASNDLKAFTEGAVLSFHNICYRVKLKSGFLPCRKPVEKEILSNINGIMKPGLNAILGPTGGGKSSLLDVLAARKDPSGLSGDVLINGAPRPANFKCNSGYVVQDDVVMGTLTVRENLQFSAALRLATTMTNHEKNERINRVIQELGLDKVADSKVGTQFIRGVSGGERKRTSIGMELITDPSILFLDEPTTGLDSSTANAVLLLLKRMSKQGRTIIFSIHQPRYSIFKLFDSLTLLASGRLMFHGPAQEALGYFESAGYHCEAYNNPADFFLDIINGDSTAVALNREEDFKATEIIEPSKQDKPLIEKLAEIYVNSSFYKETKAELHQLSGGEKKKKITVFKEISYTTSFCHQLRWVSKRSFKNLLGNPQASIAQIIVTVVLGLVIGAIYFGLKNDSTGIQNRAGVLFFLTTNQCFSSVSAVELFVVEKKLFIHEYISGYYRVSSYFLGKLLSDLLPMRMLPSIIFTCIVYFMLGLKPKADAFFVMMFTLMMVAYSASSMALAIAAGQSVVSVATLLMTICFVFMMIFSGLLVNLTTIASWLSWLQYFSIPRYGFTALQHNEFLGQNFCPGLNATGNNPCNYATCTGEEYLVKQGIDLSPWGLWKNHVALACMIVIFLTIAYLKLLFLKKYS
Chain of Fatty acid synthase (Homo sapiens) (P49327 whole entry, looked up): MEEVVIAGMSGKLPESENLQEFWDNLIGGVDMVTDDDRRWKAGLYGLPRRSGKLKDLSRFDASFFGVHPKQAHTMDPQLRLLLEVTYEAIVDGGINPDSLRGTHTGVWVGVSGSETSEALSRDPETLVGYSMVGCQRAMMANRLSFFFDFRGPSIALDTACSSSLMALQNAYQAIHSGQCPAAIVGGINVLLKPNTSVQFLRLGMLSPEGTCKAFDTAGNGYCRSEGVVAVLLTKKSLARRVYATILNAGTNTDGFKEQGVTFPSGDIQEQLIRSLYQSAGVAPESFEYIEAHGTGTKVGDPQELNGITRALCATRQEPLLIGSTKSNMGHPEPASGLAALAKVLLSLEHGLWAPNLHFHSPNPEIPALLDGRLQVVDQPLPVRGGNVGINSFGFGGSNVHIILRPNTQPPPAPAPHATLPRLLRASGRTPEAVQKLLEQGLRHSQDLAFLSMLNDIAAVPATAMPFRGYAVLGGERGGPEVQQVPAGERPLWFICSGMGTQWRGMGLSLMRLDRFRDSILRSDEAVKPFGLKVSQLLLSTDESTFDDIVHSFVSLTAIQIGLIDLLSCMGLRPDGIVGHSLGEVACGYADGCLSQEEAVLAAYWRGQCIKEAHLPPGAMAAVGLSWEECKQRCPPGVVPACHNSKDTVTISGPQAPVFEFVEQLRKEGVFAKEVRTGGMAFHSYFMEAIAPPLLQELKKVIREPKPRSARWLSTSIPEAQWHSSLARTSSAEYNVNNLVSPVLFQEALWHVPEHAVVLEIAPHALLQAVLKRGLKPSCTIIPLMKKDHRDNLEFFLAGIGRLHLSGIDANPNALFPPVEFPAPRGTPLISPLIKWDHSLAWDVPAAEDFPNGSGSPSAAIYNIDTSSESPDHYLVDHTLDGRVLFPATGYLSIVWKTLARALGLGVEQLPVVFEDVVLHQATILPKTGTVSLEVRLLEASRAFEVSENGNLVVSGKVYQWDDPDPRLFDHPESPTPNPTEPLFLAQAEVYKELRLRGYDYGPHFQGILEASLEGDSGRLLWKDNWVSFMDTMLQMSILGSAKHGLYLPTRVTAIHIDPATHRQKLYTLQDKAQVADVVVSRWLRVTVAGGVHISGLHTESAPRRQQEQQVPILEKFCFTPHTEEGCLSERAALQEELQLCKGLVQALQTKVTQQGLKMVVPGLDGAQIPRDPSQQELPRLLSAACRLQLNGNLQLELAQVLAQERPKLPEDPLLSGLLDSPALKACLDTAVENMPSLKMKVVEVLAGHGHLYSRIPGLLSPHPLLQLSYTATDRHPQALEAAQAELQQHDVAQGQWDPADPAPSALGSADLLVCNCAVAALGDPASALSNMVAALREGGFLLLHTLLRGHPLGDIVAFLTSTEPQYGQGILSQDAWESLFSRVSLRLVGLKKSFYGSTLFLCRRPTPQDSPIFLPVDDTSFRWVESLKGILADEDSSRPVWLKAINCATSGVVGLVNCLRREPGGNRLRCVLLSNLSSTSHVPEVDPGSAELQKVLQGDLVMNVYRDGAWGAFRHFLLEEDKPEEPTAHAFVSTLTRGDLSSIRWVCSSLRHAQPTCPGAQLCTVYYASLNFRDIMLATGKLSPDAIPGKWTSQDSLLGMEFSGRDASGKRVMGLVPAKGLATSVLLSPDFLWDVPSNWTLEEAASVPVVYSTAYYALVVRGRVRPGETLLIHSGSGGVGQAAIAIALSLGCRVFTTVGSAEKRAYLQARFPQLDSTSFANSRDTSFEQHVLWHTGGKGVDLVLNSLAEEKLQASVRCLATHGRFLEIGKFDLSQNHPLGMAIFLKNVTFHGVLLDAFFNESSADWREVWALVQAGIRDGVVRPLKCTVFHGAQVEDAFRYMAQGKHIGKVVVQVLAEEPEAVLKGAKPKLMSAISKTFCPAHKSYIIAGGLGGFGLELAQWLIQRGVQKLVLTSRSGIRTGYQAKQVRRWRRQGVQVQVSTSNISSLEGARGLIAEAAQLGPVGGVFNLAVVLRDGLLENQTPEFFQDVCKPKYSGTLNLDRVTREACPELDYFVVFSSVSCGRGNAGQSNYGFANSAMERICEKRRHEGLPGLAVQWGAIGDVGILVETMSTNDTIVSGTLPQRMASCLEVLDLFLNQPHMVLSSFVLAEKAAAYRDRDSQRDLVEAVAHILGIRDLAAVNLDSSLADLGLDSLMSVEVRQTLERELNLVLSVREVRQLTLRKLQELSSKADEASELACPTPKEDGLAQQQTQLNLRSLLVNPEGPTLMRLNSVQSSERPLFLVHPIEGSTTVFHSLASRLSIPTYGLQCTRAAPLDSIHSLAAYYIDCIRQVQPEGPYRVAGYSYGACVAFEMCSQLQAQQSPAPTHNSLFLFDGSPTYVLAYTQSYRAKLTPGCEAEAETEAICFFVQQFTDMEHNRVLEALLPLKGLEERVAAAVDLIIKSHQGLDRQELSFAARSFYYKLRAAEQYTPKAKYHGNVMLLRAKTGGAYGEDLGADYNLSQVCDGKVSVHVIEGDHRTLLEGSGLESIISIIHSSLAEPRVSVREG

A word on the AC50: it is the concentration at which the activity in the assay is half-maximal. For the compound `Cc1ccc([N+](=O)[O-])cc1N`, the compound was called inactive in assay [1], in [2], in assay [3], in assay [4], in assay [5] and in assay [7]. Besides, the compound was classed as inactive in [8], in assay [9], in assay [10], in assay [11], in assay [12] and in assay [13]. Also, the call in assay [14], in assay [15], in [16] and in [17] was inactive. In assay [6], the half-maximal activity concentration (AC50) is 25 µM (active).

As for `COc1ccc(C(=O)c2ccccc2)c(O)c1`, the compound was called inactive in assay [18].

For the compound `C1CNCCN1`, the outcome in assay [1], in [19], in [20], in assay [2], in [3] and in assay [4] was inactive. Moreover, the result in [5], in assay [7], in assay [8], in assay [9], in assay [10] and in [11] was inactive. Also, the compound was classed as inactive in assay [12], in assay [13], in assay [14], in [15], in assay [16] and in [17]. In assay [6], the AC50 is 73.1 µM (active).

As to `CCOC(=O)C1=NN(c2ccc(Cl)cc2Cl)C(C)(C(=O)OCC)C1` (stereo not drawn), the outcome in assay [18] was inactive.

Turning to `C=CC(=O)OCCCCCCOC(=O)C=C`, the compound was classed as inactive in assay [18].

Regarding `Nc1ccc(C(=O)O)cc1`, the call in assay [1], in [19], in assay [20], in assay [2], in assay [3] and in [4] was inactive. In addition, the outcome in [5], in [7], in assay [8], in [9], in [10] and in assay [11] was inactive. The call in assay [12], in assay [13], in [14], in assay [15], in assay [16] and in assay [17] was inactive. Moreover, the half-maximal activity concentration (AC50) in assay [6] was 77 µM (active).
